# Laboratory results from PubChem BioAssay (Tox21).
# Where “and” joins values, the source holds several entries; their conditions need not be identical. Equal entries are not always repeated. Results filed as inconclusive are left out. Entries that show only a call come without a potency. Some compounds were tested as several samples or in several runs, with calls that do not always agree. Calls of active or inactive are those of the source. Unless noted, calls follow the shape of the dose curve; as a rule, active = well fitted curve in the direction sought with a large enough effect in the repeat runs; inconclusive = weak or mixed curves; inactive = no such curve, though single readings can be large; an effect the other way counts as inactive or inconclusive.
# How the values were obtained:
# [1] = qHTS assay to identify small molecule agonists of H2AX (AID 1224845; active = well fitted activation curve with a large enough effect in the signal ratio in the repeat runs, not every such curve was filed as active; the % refers to the signal ratio)
# Summary of the method: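 Wild-type CHO-K1 cells plated overnight, then exposed 3 hr at 37C to compounds at 15 concentrations (0.76% DMSO). Lysed, then HTRF anti-pH2AX(S139)-cryptate/anti-H2AX-d2 detection after 24 hr at room temperature; emissions 665 and 620 nm.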
# [2] = qHTS assay to identify small molecule agonists of the hypoxia (HIF-1) signaling pathway (AID 1224846; active = well fitted activation curve with a large enough effect in the signal ratio in the repeat runs, not every such curve was filed as active; the % refers to the signal ratio)
# Summary of the method: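 A low-serum medium (0.5% dialyzed FBS) holding 2,000 HRE-bla ME-180 cells per well is preincubated for 5 hrs, dosed with compounds by pintool, and kept a further 17 hrs at 37C, 5% CO2 before CCF4-AM FRET detection of beta-lactamase.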
# [3] = qHTS assay to identify small molecule agonists of H2AX - cell viability counter screen (AID 1224847; calls by dose curve; also: top concentration of the series differs between compounds; nearly all actives have a fitted effect of over 30% in size)
# Summary of the method: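 Cells plated first: CHO-K1, 1000 per well in 10% FBS medium, incubated overnight at 37C. Then 15-point compound titration added (final DMSO 0.76%) for 3 hr. Finally CellTiter-Glo added and luminescence read.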
# [4] = qHTS assay to identify small molecule antagonists of the estrogen related receptor (ERR) signaling pathway from Tox21 library (AID 1224848); also: nearly all actives have a fitted effect of over 50% in size; also: potency is read from the fitted curve at half-maximal effect
# Summary of the method: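 Cells: ERR line, 2,000/well; 6 h preincubation 37 C/5% CO2. Cpd in DMSO via pin tool; 18 h, 37 C. ONE-Glo, 30 min RT, luminescence.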
# [5] = qHTS assay to identify small molecule agonists of the estrogen related receptor (ERR) signaling pathway from Tox21 library (AID 1224849; calls by dose curve; also: nearly all actives have a fitted effect of over 15% in size); settings: ERR reporter cell line, ONE-Glo luciferase, 18 h; at 92.4 µM (top of the series)
# Summary of the method: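 Screening used an NTP-provided ERR luciferase cell line. Compounds in DMSO were added 6 h after seeding and left 18 h at 37 C before a 30 min ONE-Glo step and luminescence reading.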
# [6] = qHTS RealTime-Glo MT Cell Viability Assay in HepG2 cells - 24 hour (AID 1224867); also: nearly all actives have a fitted effect of over 50% in size
# Summary of the method: (§1)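 HepG2 suspension premixed with RealTime-Glo reagents is plated at 600 cells per well and left 5 h at 37 C/5% CO2. Compounds in DMSO then go in, and bioluminescence reflecting viable cell number is recorded over 40 h.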
# [7] = qHTS RealTime-Glo MT Cell Viability Assay in HEK293 cells - 32 hour (AID 1224868); also: top concentration of the series differs between compounds; nearly all actives have a fitted effect of over 50% in size
# Summary of the method: (§2)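 Reads taken at 0, 8, 16, 24, 32 and 40 h from the same wells. HEK293 cells (600/well) carried RealTime-Glo reagents from seeding, with compound added after a 5 h settle at 37 C.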
# [8] = A CellTox Green Cytotoxicity Assay to monitor cytotoxicity in HEK293 cells - 0 hour (AID 1224869); also: nearly all actives have a fitted effect of over 50% in size
# Summary of the method: (§3)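 Fluorescence intensity, read at 0, 8, 16, 24, 32 and 40 h of compound treatment, reflected dye binding to DNA of dead HEK293 cells; compounds (23 nL, DMSO) were added 5 h after plating cells with reagent.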
# [9] = qHTS RealTime-Glo MT Cell Viability Assay in HepG2 cells - 40 hour (AID 1224870); also: nearly all actives have a fitted effect of over 50% in size
# Summary of the method: (§4)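 HepG2 cells mixed with RealTime-Glo MT reagents (NanoLuc plus cell-permeant prosubstrate) were seeded at 600 cells/well, incubated 5 h at 37 C/5% CO2, then pinned with compounds in DMSO; nonlytic luminescence tracked viability during 40 h treatment.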
# [10] = A CellTox Green Cytotoxicity Assay to monitor cytotoxicity in HEK293 cells - 40 hour (AID 1224871); also: nearly all actives have a fitted effect of over 45% in size; also: potency is read from the fitted curve at half-maximal effect
# Summary of the method: as §3
# [11] = qHTS RealTime-Glo MT Cell Viability Assay in HEK293 cells - 16 hour (AID 1224872); also: nearly all actives have a fitted effect of over 50% in size; also: potency is read from the fitted curve at half-maximal effect
# Summary of the method: as §2
# [12] = qHTS RealTime-Glo MT Cell Viability Assay in HepG2 cells - 8 hour (AID 1224873); also: nearly all actives have a fitted effect of over 55% in size
# Summary of the method: as §4
# [13] = qHTS RealTime-Glo MT Cell Viability Assay in HEK293 cells - 40 hour (AID 1224874); settings: RealTime-Glo luminescence; max response: stronger effect = lower value; also: nearly all actives have a fitted effect of over 50% in size; also: potency is read from the fitted curve at half-maximal effect
# Summary of the method: (§5)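 Viable HEK293 cells reduce a cell-permeant prosubstrate; the product diffuses out and is consumed by NanoLuc in the medium to give light. Compounds went in after a 5 h incubation and plates were read over the treatment course.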
# [14] = A CellTox Green Cytotoxicity Assay to monitor cytotoxicity in HepG2 cells - 16 hour (AID 1224876); also: nearly all actives have a fitted effect of over 45% in size
# Summary of the method: (§6)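 Using 1536-well format, dye-containing HepG2 suspension was seeded, allowed 5 h at 37 C/5% CO2, dosed by pintool with compounds, positive and negative controls, and imaged for fluorescence across 40 h.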
# [15] = qHTS RealTime-Glo MT Cell Viability Assay in HepG2 cells - 32 hour (AID 1224877); also: nearly all actives have a fitted effect of over 55% in size
# Summary of the method: as §1
# [16] = A CellTox Green Cytotoxicity Assay to monitor cytotoxicity in HepG2 cells - 24 hour (AID 1224878); also: nearly all actives have a fitted effect of over 45% in size
# Summary of the method: as §6
# [17] = A CellTox Green Cytotoxicity Assay to monitor cytotoxicity in HepG2 cells - 40 hour (AID 1224879); also: nearly all actives have a fitted effect of over 40% in size; also: potency is read from the fitted curve at half-maximal effect
# Summary of the method: as §6
# [18] = qHTS RealTime-Glo MT Cell Viability Assay in HEK293 cells - 0 hour (AID 1224880); also: top concentration of the series differs between compounds; nearly all actives have a fitted effect of over 45% in size
# Summary of the method: as §5
# [19] = A CellTox Green Cytotoxicity Assay to monitor cytotoxicity in HEK293 cells - 32 hour (AID 1224881); also: nearly all actives have a fitted effect of over 40% in size; also: potency is read from the fitted curve at half-maximal effect
# Summary of the method: as §3
# [20] = A CellTox Green Cytotoxicity Assay to monitor cytotoxicity in HEK293 cells - 24 hour (AID 1224875); also: nearly all actives have a fitted effect of over 45% in size
# Summary of the method: as §3
smiles,measurement,setting,value
CCCCCCC(=O)O,Potency,[1],inactive
same,outcome,[2],inactive
same,Potency,[3],inactive
same,Potency,[4],inactive
same,"activity change, positive = activation",[5],5.44% (inactive) and -1.64% (inactive)
same,Potency,[6],inactive
same,Potency,[7],inactive
same,Potency,[8],inactive
same,Potency,[9],inactive
same,Potency,[10],inactive
same,Potency,[11],inactive
same,Potency,[12],inactive
same,max response,[13],0.822% (inactive) and 2.88% (inactive)
same,Potency,[14],inactive
same,Potency,[15],inactive
same,Potency,[16],inactive
same,Potency,[17],inactive
same,Potency,[18],inactive
same,Potency,[19],inactive
C[n+]1ccn(CCO)c1,Potency,[1],inactive
same,outcome,[2],inactive
same,Potency,[3],inactive
same,Potency,[4],inactive
same,"activity change, positive = activation",[5],4.16% (inactive) and -3.23% (inactive)
same,Potency,[6],inactive
same,Potency,[7],inactive
same,Potency,[8],inactive
same,Potency,[9],inactive
same,Potency,[10],inactive
same,Potency,[11],inactive
same,Potency,[12],inactive
same,max response,[13],6.1% (inactive) and 16.8% (inactive)
same,Potency,[20],inactive
same,Potency,[14],inactive
same,Potency,[15],inactive
same,Potency,[16],inactive
same,Potency,[17],inactive
same,Potency,[18],inactive
same,Potency,[19],inactive
CC(=O)OC(C)(C)C1CC=C(C)CC1 (centres undefined),Potency,[1],inactive
same,outcome,[2],inactive
same,Potency,[3],inactive
same,Potency,[4],inactive
same,"activity change, positive = activation",[5],5.97% (inactive) and -1.38% (inactive)
same,Potency,[6],inactive
same,Potency,[7],inactive
same,Potency,[8],inactive
same,Potency,[9],inactive
same,Potency,[10],inactive
same,Potency,[11],inactive
same,Potency,[12],inactive
same,max response,[13],3.8% (inactive) and -15.5% (inactive)
same,Potency,[20],inactive
same,Potency,[14],inactive
same,Potency,[15],inactive
same,Potency,[16],inactive
same,Potency,[17],inactive
same,Potency,[18],inactive
same,Potency,[19],inactive
O=Cc1ccc(CO)o1,Potency,[1],inactive
same,outcome,[2],inactive
same,Potency,[3],inactive
same,Potency,[4],inactive
same,"activity change, positive = activation",[5],0.746% (inactive) and -3.97% (inactive)
same,Potency,[6],inactive
same,Potency,[8],inactive
same,Potency,[9],inactive
same,Potency,[10],inactive
same,Potency,[11],inactive
same,Potency,[12],inactive
same,max response,[13],-0.203% (inactive) and -12.4% (inactive)
same,Potency,[20],inactive
same,Potency,[14],inactive
same,Potency,[15],inactive
same,Potency,[16],inactive
same,Potency,[17],inactive
same,Potency,[18],inactive
same,Potency,[19],inactive
CC(=O)OCCC(C)C,Potency,[1],inactive
same,outcome,[2],inactive
same,Potency,[3],inactive
same,Potency,[4],inactive
same,"activity change, positive = activation",[5],1.01% (inactive) and 5.99% (inactive)
same,Potency,[6],inactive
same,Potency,[7],inactive
same,Potency,[8],inactive
same,Potency,[9],inactive
same,Potency,[10],inactive
same,Potency,[11],inactive
same,Potency,[12],inactive
same,max response,[13],3.8% (inactive) and 7.54% (inactive)
same,Potency,[20],inactive
same,Potency,[14],inactive
same,Potency,[15],inactive
same,Potency,[16],inactive
same,Potency,[17],inactive
same,Potency,[18],inactive
same,Potency,[19],inactive
COc1ccccc1[N+](=O)[O-],Potency,[1],inactive
same,outcome,[2],inactive
same,Potency,[3],inactive
same,Potency,[4],inactive
same,"activity change, positive = activation",[5],2.88% (inactive)
same,Potency,[6],inactive
same,Potency,[7],inactive
same,Potency,[8],inactive
same,Potency,[9],inactive
same,Potency,[10],inactive
same,Potency,[11],inactive
same,Potency,[12],inactive
same,max response,[13],3.8% (inactive) and 3.66% (inactive)
same,Potency,[14],inactive
same,Potency,[15],inactive
same,Potency,[16],inactive
same,Potency,[17],inactive
same,Potency,[18],inactive
same,Potency,[19],inactive
COc1cc(NC(=O)CC(C)=O)c(OC)cc1Cl,Potency,[1],inactive
same,outcome,[2],inactive
same,Potency,[3],inactive
same,Potency,[4],inactive
same,"activity change, positive = activation",[5],-16.1% (inactive) and -21.5% (inactive)
same,Potency,[6],inactive
same,Potency,[8],inactive
same,Potency,[9],inactive
same,Potency,[10],inactive
same,Potency,[11],inactive and 21.9 µM (active)
same,Potency,[12],inactive
same,Potency,[13],12.3 µM (active)
same,max response,[13],-13.4% (inactive)
same,Potency,[20],inactive
same,Potency,[14],inactive
same,Potency,[15],inactive
same,Potency,[16],inactive
same,Potency,[17],inactive
same,Potency,[19],inactive
C=C1C[C@]23C[C@@]1(O)CC[C@H]2[C@@]12C=C[C@H](O)[C@@](C)(C(=O)O1)[C@H]2[C@@H]3C(=O)O,Potency,[1],inactive
same,outcome,[2],inactive
same,Potency,[3],inactive
same,Potency,[4],inactive
same,"activity change, positive = activation",[5],4.32% (inactive) and 5.25% (inactive)
same,Potency,[6],inactive
same,Potency,[7],inactive
same,Potency,[8],inactive
same,Potency,[9],inactive
same,Potency,[10],inactive
same,Potency,[11],inactive
same,Potency,[12],inactive
same,max response,[13],3.96% (inactive) and 1.17% (inactive)
same,Potency,[20],inactive
same,Potency,[14],inactive
same,Potency,[15],inactive
same,Potency,[16],inactive
same,Potency,[17],inactive
same,Potency,[18],inactive
same,Potency,[19],inactive
COCN(COC)c1nc(N(COC)COC)nc(N(COC)COC)n1,Potency,[1],inactive
same,outcome,[2],inactive
same,Potency,[3],inactive
same,Potency,[4],inactive
same,"activity change, positive = activation",[5],-2.4% (inactive) and 4.33% (inactive)
same,Potency,[6],inactive
same,Potency,[8],inactive
same,Potency,[9],inactive
same,Potency,[10],inactive
same,Potency,[11],inactive
same,Potency,[12],inactive
same,max response,[13],-2.02% (inactive) and -0.0674% (inactive)
same,Potency,[20],inactive
same,Potency,[14],inactive
same,Potency,[15],inactive
same,Potency,[16],inactive
same,Potency,[17],inactive
same,Potency,[18],inactive
same,Potency,[19],inactive
CC1=CC(=O)CC(C)(C)C1,Potency,[1],inactive
same,outcome,[2],inactive
same,Potency,[3],inactive
same,Potency,[4],14.1 µM (active) and inactive
same,"activity change, positive = activation",[5],-82.9% (inactive) and 7.49% (inactive)
same,Potency,[6],inactive
same,Potency,[7],inactive
same,Potency,[8],inactive
same,Potency,[9],inactive
same,Potency,[10],25.3 µM (active) and inactive
same,Potency,[11],inactive
same,Potency,[12],inactive
same,max response,[13],9.76% (inactive)
same,Potency,[20],inactive
same,Potency,[14],inactive
same,Potency,[15],inactive
same,Potency,[16],inactive
same,Potency,[17],25.3 µM (active) and inactive
same,Potency,[19],40 µM (active) and inactive
CC(C)(CO)CO,Potency,[1],inactive
same,outcome,[2],inactive
same,Potency,[3],inactive
same,Potency,[4],inactive
same,"activity change, positive = activation",[5],2.96% (inactive) and 5.63% (inactive)
same,Potency,[6],inactive
same,Potency,[7],inactive
same,Potency,[8],inactive
same,Potency,[9],inactive
same,Potency,[10],inactive
same,Potency,[11],inactive
same,Potency,[12],inactive
same,max response,[13],3.9% (inactive) and 0.954% (inactive)
same,Potency,[20],inactive
same,Potency,[14],inactive
same,Potency,[15],inactive
same,Potency,[16],inactive
same,Potency,[17],inactive
same,Potency,[18],inactive
same,Potency,[19],inactive
